# Activity calls are given as the source filed them. The rule behind the calls is not given here.
# Molecular target: Histone deacetylase 3 (Homo sapiens) (UniProt O15379)
# Assay: inhibitors of recombinant human HDAC3 – biochemical, selectivity assay for E-cadherin restoration project, profiling panel (AID 651916)
# Sequence of Histone deacetylase 3 (Homo sapiens) (O15379 whole entry, looked up): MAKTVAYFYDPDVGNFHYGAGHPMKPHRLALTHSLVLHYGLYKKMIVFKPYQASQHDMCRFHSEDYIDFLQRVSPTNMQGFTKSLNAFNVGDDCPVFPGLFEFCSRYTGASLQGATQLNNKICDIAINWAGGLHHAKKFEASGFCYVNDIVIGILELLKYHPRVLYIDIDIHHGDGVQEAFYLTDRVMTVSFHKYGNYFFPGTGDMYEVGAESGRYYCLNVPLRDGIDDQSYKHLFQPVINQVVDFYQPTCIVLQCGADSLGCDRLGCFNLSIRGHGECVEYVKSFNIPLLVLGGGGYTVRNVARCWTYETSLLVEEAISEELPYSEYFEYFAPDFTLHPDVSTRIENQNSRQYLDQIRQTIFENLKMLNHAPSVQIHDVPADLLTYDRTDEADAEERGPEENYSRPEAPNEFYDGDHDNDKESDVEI
smiles,measurement,value
O=C(NCCCNC(=O)c1ccc[nH]c1=O)c1cc(-c2ccccc2)on1,outcome,inactive
